Measured values taken from publication PMC9911399, “Two distinct binding modes provide the RNA-binding protein RbFox with extraordinary sequence specificity”.
Substitutions are numbered along the chain they refer to; changes in the protein carry UniProt numbers. The full ranking holds about 16,000 sequences; the median of “ka relative to ugcaugu” is about 0.096, and the highest 2% start at about 0.35. Only a selection was taken, and the highest values are over-represented in it overall.

T1: RBFOX1 RRM RbFoxmut (Fox-RRM*) (Homo sapiens, UniProt Q9NWB1 109-208, R118D;E147R;N151S;E152T)
T1 sequence: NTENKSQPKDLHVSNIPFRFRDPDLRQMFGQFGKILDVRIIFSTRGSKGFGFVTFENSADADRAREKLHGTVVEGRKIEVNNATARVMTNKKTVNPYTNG

B1: AGACGGA (DNA:RNA)
RNA: GGGAGACCGGAAUUCAGAUUGUCCAGACGGAUUAAAUCCCGUCGUAGCCACCA
DNA 1: CAATCTGAATTCCGGTCTCCC
DNA 2: TGGTGGCTACGACGGGATT
B2: CACCGUU (DNA:RNA)
RNA: B1 RNA with A25C, G26A, A27C, G30U, A31U
DNA 1: CAATCTGAATTCCGGTCTCCC
DNA 2: TGGTGGCTACGACGGGATT
B3: GUGUCCA (DNA:RNA)
RNA: B1 RNA with A25G, G26U, A27G, C28U, G29C, G30C
DNA 1: CAATCTGAATTCCGGTCTCCC
DNA 2: TGGTGGCTACGACGGGATT
B4: CCCAAUU (DNA:RNA)
RNA: GGGAGACCGGAAUUCAGAUUGUCCCCCAAUUUUAAAUCCCGUCGUAGCCACCA
DNA 1: CAATCTGAATTCCGGTCTCCC
DNA 2: TGGTGGCTACGACGGGATT
B5: GUAUUUG (DNA:RNA)
RNA: B1 RNA with A25G, G26U, C28U, G29U, G30U, A31G
DNA 1: CAATCTGAATTCCGGTCTCCC
DNA 2: TGGTGGCTACGACGGGATT
B6: CCUUCAG (DNA:RNA)
RNA: B4 RNA with C27U, A28U, A29C, U30A, U31G
DNA 1: CAATCTGAATTCCGGTCTCCC
DNA 2: TGGTGGCTACGACGGGATT
B7: UGUCGGU (DNA:RNA)
RNA: B1 RNA with A25U, A27U, A31U
DNA 1: CAATCTGAATTCCGGTCTCCC
DNA 2: TGGTGGCTACGACGGGATT
B8: ACGAACU (DNA:RNA)
RNA: B4 RNA with C25A, C27G, U30C
DNA 1: CAATCTGAATTCCGGTCTCCC
DNA 2: TGGTGGCTACGACGGGATT
B9: UCCUGGC (DNA:RNA)
RNA: B1 RNA with A25U, G26C, A27C, C28U, A31C
DNA 1: CAATCTGAATTCCGGTCTCCC
DNA 2: TGGTGGCTACGACGGGATT
B10: UGGCUUG (DNA:RNA)
RNA: B1 RNA with A25U, A27G, G29U, G30U, A31G
DNA 1: CAATCTGAATTCCGGTCTCCC
DNA 2: TGGTGGCTACGACGGGATT
B11: CAGUGCC (DNA:RNA)
RNA: B1 RNA with A25C, G26A, A27G, C28U, G30C, A31C
DNA 1: CAATCTGAATTCCGGTCTCCC
DNA 2: TGGTGGCTACGACGGGATT
B12: AGUGCCU (DNA:RNA)
RNA: B1 RNA with A27U, C28G, G29C, G30C, A31U
DNA 1: CAATCTGAATTCCGGTCTCCC
DNA 2: TGGTGGCTACGACGGGATT
B13: ACUUGCC (DNA:RNA)
RNA: B1 RNA with G26C, A27U, C28U, G30C, A31C
DNA 1: CAATCTGAATTCCGGTCTCCC
DNA 2: TGGTGGCTACGACGGGATT
B14: UGCUGGC (DNA:RNA)
RNA: B1 RNA with A25U, A27C, C28U, A31C
DNA 1: CAATCTGAATTCCGGTCTCCC
DNA 2: TGGTGGCTACGACGGGATT
B15: CAGUGCG (DNA:RNA)
RNA: B1 RNA with A25C, G26A, A27G, C28U, G30C, A31G
DNA 1: CAATCTGAATTCCGGTCTCCC
DNA 2: TGGTGGCTACGACGGGATT
B16: CCGUGCC (DNA:RNA)
RNA: B4 RNA with C27G, A28U, A29G, U30C, U31C
DNA 1: CAATCTGAATTCCGGTCTCCC
DNA 2: TGGTGGCTACGACGGGATT
B17: UUGCCAC (DNA:RNA)
RNA: B1 RNA with A25U, G26U, A27G, G29C, G30A, A31C
DNA 1: CAATCTGAATTCCGGTCTCCC
DNA 2: TGGTGGCTACGACGGGATT
B18: GUGUGCC (DNA:RNA)
RNA: B1 RNA with A25G, G26U, A27G, C28U, G30C, A31C
DNA 1: CAATCTGAATTCCGGTCTCCC
DNA 2: TGGTGGCTACGACGGGATT
B19: UUGUGCC (DNA:RNA)
RNA: B1 RNA with A25U, G26U, A27G, C28U, G30C, A31C
DNA 1: CAATCTGAATTCCGGTCTCCC
DNA 2: TGGTGGCTACGACGGGATT
B20: ACUUGCG (DNA:RNA)
RNA: B1 RNA with G26C, A27U, C28U, G30C, A31G
DNA 1: CAATCTGAATTCCGGTCTCCC
DNA 2: TGGTGGCTACGACGGGATT
B21: CCUUAUC (DNA:RNA)
RNA: B4 RNA with C27U, A28U, U31C
DNA 1: CAATCTGAATTCCGGTCTCCC
DNA 2: TGGTGGCTACGACGGGATT
B22: AAAUGUC (DNA:RNA)
RNA: B1 RNA with G26A, C28U, G30U, A31C
DNA 1: CAATCTGAATTCCGGTCTCCC
DNA 2: TGGTGGCTACGACGGGATT
B23: CUAUAGG (DNA:RNA)
RNA: B1 RNA with A25C, G26U, C28U, G29A, A31G
DNA 1: CAATCTGAATTCCGGTCTCCC
DNA 2: TGGTGGCTACGACGGGATT
B24: CUGCGUG (DNA:RNA)
RNA: B1 RNA with A25C, G26U, A27G, G30U, A31G
DNA 1: CAATCTGAATTCCGGTCTCCC
DNA 2: TGGTGGCTACGACGGGATT
B25: CCUAGCA (DNA:RNA)
RNA: B4 RNA with C27U, A29G, U30C, U31A
DNA 1: CAATCTGAATTCCGGTCTCCC
DNA 2: TGGTGGCTACGACGGGATT
B26: GUCGUGC (DNA:RNA)
RNA: B1 RNA with A25G, G26U, A27C, C28G, G29U, A31C
DNA 1: CAATCTGAATTCCGGTCTCCC
DNA 2: TGGTGGCTACGACGGGATT
B27: UCCUUGC (DNA:RNA)
RNA: B4 RNA with C25U, A28U, A29U, U30G, U31C
DNA 1: CAATCTGAATTCCGGTCTCCC
DNA 2: TGGTGGCTACGACGGGATT
B28: GUGCUUG (DNA:RNA)
RNA: B1 RNA with A25G, G26U, A27G, G29U, G30U, A31G
DNA 1: CAATCTGAATTCCGGTCTCCC
DNA 2: TGGTGGCTACGACGGGATT
B29: UCCGUGC (DNA:RNA)
RNA: B4 RNA with C25U, A28G, A29U, U30G, U31C
DNA 1: CAATCTGAATTCCGGTCTCCC
DNA 2: TGGTGGCTACGACGGGATT
B30: UUGUUGC (DNA:RNA)
RNA: B1 RNA with A25U, G26U, A27G, C28U, G29U, A31C
DNA 1: CAATCTGAATTCCGGTCTCCC
DNA 2: TGGTGGCTACGACGGGATT
B31: UUGCUUG (DNA:RNA)
RNA: B1 RNA with A25U, G26U, A27G, G29U, G30U, A31G
DNA 1: CAATCTGAATTCCGGTCTCCC
DNA 2: TGGTGGCTACGACGGGATT

What follows are binders tested against T1, RBFOX1 RRM RbFoxmut (Fox-RRM*) (assay: EMSA; HiTS-Eq, 1 nM pool, 10 min; buffer printed only for the single-RNA assays: 10 mM Tris pH 7.5, 150 mM NaCl, 3.4 mM EDTA, 0.001% NP-40, 30 C). Conditions: tags: His6 N-terminal (pET28a); label: 5' 32P.
How it was run: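 These values rest on relative association constants, computed from read-count changes of each RNA species versus the control reaction and normalised to the cognate motif. Reads came from free RNA recovered by 8% native PAGE after purified RbFox RRM (wild type or mutant) at increasing concentrations was equilibrated for 10 min in 50 µL with 1 nM of a 5′-radiolabelled pool with 7 randomized nucleotides and DNA-annealed flanks.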
For B1, the binding signal was 0.0873 KA relative to UGCAUGU.
In the case of B2, the binding signal is reported as 0.0894 KA relative to UGCAUGU.
In the case of B3, the binding signal is reported as 0.121 KA relative to UGCAUGU.
In the case of B4, the binding signal is reported as 0.0634 KA relative to UGCAUGU.
For B5, the binding signal was 0.17 KA relative to UGCAUGU.
In the case of B6, the binding signal is reported as 0.114 KA relative to UGCAUGU.
With B7 the binding signal was 0.112 KA relative to UGCAUGU.
For B8, the binding signal was 0.0682 KA relative to UGCAUGU.
In the case of B9, the binding signal is reported as 0.128 KA relative to UGCAUGU.
In the case of B10, the binding signal is reported as 0.92 KA relative to UGCAUGU.
For B11, the binding signal was 0.402 KA relative to UGCAUGU.
In the case of B12, the binding signal is reported as 0.0968 KA relative to UGCAUGU.
With B13 the binding signal was 0.372 KA relative to UGCAUGU.
With B14 the binding signal was 0.119 KA relative to UGCAUGU.
For B15, the binding signal was 0.148 KA relative to UGCAUGU.
B16 was tested, and the binding signal was 0.264 KA relative to UGCAUGU.
B17 was tested, and the binding signal was 0.0642 KA relative to UGCAUGU.
For B18, the binding signal was 0.22 KA relative to UGCAUGU.
For B19, the binding signal was 0.46 KA relative to UGCAUGU.
B20 was tested, and the binding signal was 0.156 KA relative to UGCAUGU.
For B21, the binding signal was 0.0522 KA relative to UGCAUGU.
In the case of B22, the binding signal is reported as 0.145 KA relative to UGCAUGU.
B23 was tested, and the binding signal was 0.0751 KA relative to UGCAUGU.
For B24, the binding signal was 0.232 KA relative to UGCAUGU.
In the case of B25, the binding signal is reported as 0.119 KA relative to UGCAUGU.
For B26, the binding signal was 0.167 KA relative to UGCAUGU.
In the case of B27, the binding signal is reported as 0.108 KA relative to UGCAUGU.
B28 was tested, and the binding signal was 0.511 KA relative to UGCAUGU.
For B29, the binding signal was 0.084 KA relative to UGCAUGU.
In the case of B30, the binding signal is reported as 0.148 KA relative to UGCAUGU.
In the case of B31, the binding signal is reported as 0.503 KA relative to UGCAUGU.
